{"source": "the supplement of paper PMC10338343", "note": "± gives the standard deviation."}
{"system": "MILI (PIWIL2) piRISC loaded with L1MC piRNA (26 nt)", "assay": "pre-steady-state target cleavage rate (min^-1); guide: L1MC piRNA 5'p-UAACUAAAUACUAUGCAAGCUGUAGG; higher = faster piRNA-guided slicing of the target", "conditions": "auxiliary factor: 500 nM mouse GTSF1", "procedure,_shortened": "(§1)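 Active affinity-purified piRISC (1 nM) loaded with one synthetic guide was mixed with a transcribed, DNA-blocked target RNA library (0.1 nM), with or without 500 nM GTSF1 partner protein, in HEPES–potassium acetate buffer at 33 °C for 0–8 or 0–960 min. Uncleaved targets were sequenced, normalised to depth and to weakly complementary targets, and pooled across three trials, with k3 capped at 0.0001 min^-1. The pre-steady-state cleavage rate was determined with a burst-and-steady-state fit.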"}
{"sequence": "UCCUCCUACAGCUUGCAUCAGUAUUUAGUUA", "pre-steady-state target cleavage rate": "0.0234 ± 0.0093"}
{"sequence": "UCCUGCUACAGCUUGCUUAGUAUUUACUUA", "pre-steady-state target cleavage rate": "0.11 ± 0.015"}
{"sequence": "UCCUGGUACAGCUUGCUAAGUAUUUAGUAA", "pre-steady-state target cleavage rate": "0.036 ± 0.012"}
{"sequence": "UCCUGCUACAGCAUGCAUAGUAUUUACAAA", "pre-steady-state target cleavage rate": "0.146 ± 0.043"}
{"sequence": "UCCUGGUACAGCUUGCAUAGAUAUUAGUUA", "pre-steady-state target cleavage rate": "0.0155 ± 0.005"}
{"sequence": "UCCUGGAUCAGCUUGCUUAGUAUUUAGAUA", "pre-steady-state target cleavage rate": "0.15 ± 0.023"}
{"sequence": "UCCUGGAUCAGCUUGCAAAGUAUUUAGAAA", "pre-steady-state target cleavage rate": "0.0827 ± 0.015"}
{"sequence": "UCCUGGAUGUGCUUGCAUUCUAUUUAGUUA", "pre-steady-state target cleavage rate": "0.0101 ± 0.004"}
{"sequence": "UCCUGGAUGUCCUUGCAAUCUAUUUAGUUA", "pre-steady-state target cleavage rate": "0.00463 ± 0.0037"}
{"sequence": "UCCUGGUACACCUUGCAUAGUAUAUAGUUA", "pre-steady-state target cleavage rate": "0.311 ± 0.059"}
{"sequence": "UCCUGGAUCAGCUUGCAUAGUAUUAGUUA", "pre-steady-state target cleavage rate": "0.141 ± 0.018"}
{"sequence": "UCCUGGAUCAGCUUGGAUAGUAUUUACUUA", "pre-steady-state target cleavage rate": "0.107 ± 0.026"}
{"sequence": "UCCUGGAACAGCUUGCAAAGUAUUUACUUA", "pre-steady-state target cleavage rate": "0.122 ± 0.027"}
{"sequence": "UCCUCCUACAGCUUGCAUAGAUUUUUCAAA", "pre-steady-state target cleavage rate": "0.0441 ± 0.013"}
{"sequence": "UCCUGGUACAGCUUGCUUAGAAUUUAGUUA", "pre-steady-state target cleavage rate": "0.181 ± 0.059"}
{"sequence": "UCCUGGAUGUCGAAGCAUAGUAUUCAGUUA", "pre-steady-state target cleavage rate": "0.00908 ± 0.0042"}
{"sequence": "UCCUGGAUCAGCUUGCAUAGAUUUUAGUAA", "pre-steady-state target cleavage rate": "0.0227 ± 0.0073"}
{"sequence": "UCCUGGAUGAGCUUGCAUAGAAUUUAGUUA", "pre-steady-state target cleavage rate": "0.0653 ± 0.017"}
{"sequence": "UCCUGGUACAGCUUGCUUAGUAUUUUGUUA", "pre-steady-state target cleavage rate": "0.0736 ± 0.021"}
{"sequence": "UCCUGGUACACCUUGCAUAGUAUUUUGUUA", "pre-steady-state target cleavage rate": "0.201 ± 0.054"}
{"sequence": "UCCUGGAUGUGCUUGCUUAGUAUUUAGAUA", "pre-steady-state target cleavage rate": "0.141 ± 0.032"}
{"sequence": "UCCUGGAACUCCUUGCAUAGUAUUUUCAAA", "pre-steady-state target cleavage rate": "0.0315 ± 0.0074"}
{"sequence": "UCCUGGAUCAGCUACCAUAGUAUUUAGAAA", "pre-steady-state target cleavage rate": "0.024 ± 0.0091"}
{"sequence": "UCCUGGAACAGCUUGCAUAGUUUUUACUUA", "pre-steady-state target cleavage rate": "0.0363 ± 0.011"}
{"sequence": "UCCUGGAUGUGCAUGCAUAGAAUUUAGUUA", "pre-steady-state target cleavage rate": "0.00714 ± 0.0044"}
{"sequence": "UCCUGGUAGAGCUUCCAUAGUAUUUAGUUA", "pre-steady-state target cleavage rate": "0.0967 ± 0.033"}
{"sequence": "UCCUGGAUGUGCUUGCAUAGUAUUAAGUAA", "pre-steady-state target cleavage rate": "0.015 ± 0.0059"}
{"sequence": "UCCUGGAUGUCGUUGCAUAGUAUUUAGCUUA", "pre-steady-state target cleavage rate": "0.0208 ± 0.0083"}
{"sequence": "UCCUGGAUGAGCUUGCAUAGUAUUAGUUA", "pre-steady-state target cleavage rate": "0.0846 ± 0.015"}
{"sequence": "UCCUCCUACAGCUAGCAUAGUAUUUACAAA", "pre-steady-state target cleavage rate": "0.0849 ± 0.018"}
{"sequence": "UCCUGGAUGUCCUAGGAUAGUAUUUAGUUA", "pre-steady-state target cleavage rate": "0.0104 ± 0.0042"}
{"system": "MILI (PIWIL2) piRISC loaded with L1MC piRNA (26 nt)", "assay": "pre-steady-state target cleavage rate (min^-1); guide: L1MC piRNA 5'p-UAACUAAAUACUAUGCAAGCUGUAGG; MIWI and MILI are mouse PIWI proteins and EfPiwi is from a freshwater sponge; tags in brackets are library labels; higher = faster piRNA-guided slicing of the target", "conditions": "auxiliary factor: none (no GTSF1)", "procedure,_shortened": "as §1"}
{"sequence": "UCCUGGAUCAGCUUGCAUAGGUAUUUAGUUA", "pre-steady-state target cleavage rate": "0.00357 ± 0.0027"}
{"sequence": "UCCUGGAUGUCGUUGCAUACAAUUUAGUUA", "pre-steady-state target cleavage rate": "0.00319 ± 0.0024"}
{"sequence": "UCCUGGAUGUCGAUGGAUUGUAUUUAGUUA", "pre-steady-state target cleavage rate": "< 0.0001"}
{"sequence": "UCCUGGAUGUCGAACCAAAGUAUUUAGAUA", "pre-steady-state target cleavage rate": "< 0.0001"}
{"sequence": "UCCUGGAUGAGCUUGCAUAGAUAUUACAAA", "pre-steady-state target cleavage rate": "< 0.0001"}
{"sequence": "UCCUGGAUGUCGAACCAUAAUAUUUAGUUA", "pre-steady-state target cleavage rate": "< 0.0001"}
{"sequence": "UCCUGGAUGUCGAACGUUACUUUUUAGUUA", "pre-steady-state target cleavage rate": "< 0.0001"}
{"sequence": "UCCUGGAUGUCGAACGUAAGUAUUUAGUUUA", "pre-steady-state target cleavage rate": "< 0.0001"}
{"sequence": "UCCUGGAUGUCGAUGCAUACUAUUUAGAUA", "pre-steady-state target cleavage rate": "< 0.0001"}
